# Screening results (PubChem)
# Rows were chosen to be rich in hits. Some 3.7% of all compounds tested hit in one or more screens of this group.
# A549 tox-1 – Nrf2 qHTS screen for inhibitors: counterscreen for cytotoxicity | AID 504648, 2011 | hit rate 0.16% among 390,000 | A549 ARE-Fluc cells, CellTiter-Fluor viability, 18-24 h | Potency, µM (highest dose often 46 µM), for the others: top-dose activity change, negative = cytotoxicity, hits mostly inhibitors; note: potency is the fitted concentration of half-maximal effect; % is set by controls: 0 for no effect and ±100 for the full control effect
#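 A549 ARE-Fluc cells in 5% FBS OPTI-MEM, 5000 cells/well, rested 2 h then exposed to compounds in concentration-response for 18-24 h at 37 °C. Viability by CellTiter-Fluor fluorescence (Ex 405/Em 525) after 30 min; luciferase luminescence (BugLite, 15 min, RT) read afterwards.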
# Nrf2 ARE act – qHTS of Nrf2 Activators; hit rate 0.31% among 410,000; AREc32 ARE-luciferase reporter (MCF7-derived line), luminescence, 24 h; Potency, µM (top dose mostly 46.1 µM), without a hit: top-dose activation, most hits filed as activators; note: potency is the fitted concentration of half-maximal effect; % of control where 0% means no effect; nearly all actives have a fitted effect of over 65% in size
#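 For detection, Steady-Glo was added and plates sat 30 min at RT; before that, AREc32_Fluc cells grown overnight in OPTI-MEM/5% FBS had been treated with 23 nL compound for 24 hr at 37 deg C.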
# miR-21 reporter – qHTS Assay for Modulators of miRNAs and/orActivators of miR-21; Potency, µM (titrated, usually from 38.3 µM), inactives show at the top dose activity change, positive = activation, most hits filed as activators; 340,000 tested, under 10 active; HeLa miR-21 FLuc reporter, luciferase, 48 h; AID 2288, 2010;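 note: % of control where 0% means no effect; miR-21 action dims this reporter so a rising signal means less miR-21 action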
#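 HeLa cells stably expressing CMV-driven firefly luciferase with a downstream miR-21 binding sequence, endogenously expressing miR-21, were treated with titrations (up to about 40uM final) for 48 hours at 37 degree Celsius. Luciferase luminescence was read after lysis.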
# ClpP mod – qHTS Assay for Activators of ClpP; hit rate 1.9% among 340,000; purified B. subtilis ClpP, FRET peptide cleavage, 20 min; ATP-dependent Clp protease proteolytic subunit (Bacillus subtilis (strain 168)), P80244; Potency, µM (doses to about 57.5 µM), for inactives: top-dose activity change, negative = active; active = well fitted falling curve with a large enough effect; inconclusive = small, poorly fitted or top-dose-only effect; inactive = no such curve, though single readings can be large or run the other way; note: potency is the fitted concentration of half-maximal effect; the source files actives as falling curves though it sought activators and does not explain the sign; nearly all actives have a fitted effect of over 65% in size
# Target sequence (P80244 whole entry, looked up): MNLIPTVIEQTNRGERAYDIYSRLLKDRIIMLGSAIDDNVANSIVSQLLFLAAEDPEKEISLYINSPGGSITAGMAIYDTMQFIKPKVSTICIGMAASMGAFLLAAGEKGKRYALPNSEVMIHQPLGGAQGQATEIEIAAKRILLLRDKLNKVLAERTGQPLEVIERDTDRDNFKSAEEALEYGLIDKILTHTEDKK
#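 Purified B. subtilis ClpP, 10 microg/mL final in Tris/HCl pH8 with KCl, BSA, glycerol and Tween-20, cleaved an Abz/nitrotyrosine-quenched decapeptide. Fluorescence (ex 320, em 430) was read at 0 and 20 min at room temperature. Delta was normalized to 5.8 microM ADEP and DMSO/no-enzyme controls.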
# Nrf2 block – Nrf2 qHTS screen for inhibitors; A549 ARE-Fluc reporter, luciferase luminescence, 18-24 h; Potency, µM (highest dose often 46 µM), without a hit: top-dose activity change, negative = inhibition, most hits filed as inhibitors; hit rate 2.1% among 360,000; AID 504444, 2011; note: potency is the fitted concentration of half-maximal effect; % is set by controls: 0 for no effect and ±100 for the full control effect; nearly all actives have a fitted effect of over 60% in size
#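 A549 ARE_Fluc cells, 5000/well, 5% FBS OPTI-MEM; compounds in dose-response, 18-24 h at 37 °C/5% CO2; CellTiter-Fluor viability read (Ex 405/Em 525), then BugLite luciferase luminescence = Nrf2 activity.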
# IL2 activator – qHTS of IL-2 Activators; hit rate 0.065% among 360,000; IL-2 activation reporter assay, cell-based qHTS; stimulated with anti-CD3/CD4/CD28 beads; in transgenic mouse T cells; activation, % (series mostly up to about 46 µM); in the data active = activation above about 50%; inconclusive = mostly about 30% to 49%; note: 0% is about no effect
#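 Unstimulated transgenic mouse T cells; 60-min compound exposure; bead-based TCR/CD4/CD28 stimulation; 18 h culture, 37 degrees C; dual fluorescence (EGFP, DsRed) plate cytometry.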
# FLuc counter 3 – Nrf2 qHTS screen for inhibitors: Purified Fluc Biochemical Counterscreen for Hit Validation; shares compounds with Nrf2 block; purified firefly luciferase, luminescence inhibition; Potency, µM (series often up to 57.5 µM), without a hit: top-dose activity change, negative = inhibition, usual class: inhibitors; hit rate 4% among 1,400; note: potency is the fitted concentration of half-maximal effect; % is set by controls: 0 for no effect and ±100 for the full control effect; nearly all actives have a fitted effect of over 65% in size
# Target sequence (P08659 whole entry, looked up): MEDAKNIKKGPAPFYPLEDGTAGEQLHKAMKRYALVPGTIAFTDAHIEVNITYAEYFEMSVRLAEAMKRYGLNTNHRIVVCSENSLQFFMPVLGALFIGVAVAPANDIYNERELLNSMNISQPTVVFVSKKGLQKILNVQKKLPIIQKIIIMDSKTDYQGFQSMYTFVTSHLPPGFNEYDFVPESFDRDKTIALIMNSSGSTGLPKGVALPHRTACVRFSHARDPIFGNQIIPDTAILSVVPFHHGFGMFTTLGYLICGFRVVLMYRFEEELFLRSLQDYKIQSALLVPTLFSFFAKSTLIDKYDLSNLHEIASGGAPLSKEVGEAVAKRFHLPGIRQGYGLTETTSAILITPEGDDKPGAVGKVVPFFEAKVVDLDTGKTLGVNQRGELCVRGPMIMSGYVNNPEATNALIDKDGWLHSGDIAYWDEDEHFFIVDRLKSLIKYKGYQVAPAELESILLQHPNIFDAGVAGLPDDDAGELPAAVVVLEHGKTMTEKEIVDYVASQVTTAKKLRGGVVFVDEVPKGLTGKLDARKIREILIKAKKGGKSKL
# A549 tox-2 – Nrf2 qHTS screen for inhibitors: A549 ARE-Fluc Cytotoxicity Counterscreen for Hit Validation | shares compounds with Nrf2 block | A549 ARE-Fluc cells, cytotoxicity counterscreen | Potency, µM (series often up to 46.1 µM), for inactives: at the top dose activity change, negative = cytotoxicity, most hits filed as inhibitors | hit rate 2% among 1,400;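 note: potency is the fitted concentration of half-maximal effect; cells exposed to compounds for 18 to 24 hours; % is set by controls: 0 for no effect and ±100 for the full control effect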
# ARE-Fluc inh – Nrf2 qHTS screen for inhibitors: Nrf2 A549 ARE-Fluc Confirmation Assay for Hit Validation | shares compounds with Nrf2 block | A549 ARE-firefly luciferase reporter, luminescence | Potency, µM (doses to about 46.1 µM), inactives show top-dose activity change, negative = inhibition, usual class: inhibitors | hit rate 74% among 1,400 | AID 720524, 2013; note: potency is the fitted concentration of half-maximal effect; % is set by controls: 0 for no effect and ±100 for the full control effect; nearly all actives have a fitted effect of over 65% in size
# An asterisk follows results filed as active; ? = inconclusive; nt = no result shown; ! = not confirmed by another sample; [ ] = another dose, or the depositor's remark. Unless noted, calls come from the whole dose curve; as a rule, active = well fitted curve in the direction sought with a large enough effect; inconclusive = small, poorly fitted or top-dose-only effect, or another doubt; inactive = no such curve, though single readings can be large; an effect the other way counts as inactive or inconclusive.
SMILES,A549 tox-1,Nrf2 ARE act,miR-21 reporter,ClpP mod,Nrf2 block,IL2 activator,FLuc counter 3,A549 tox-2,ARE-Fluc inh
Cc1ccc(N(CC2=NCCN2)c2cccc(O)c2)cc1,?,0%,-5%,?,7.3µM*!,2,-1%,-7%,10µM*
Nc1ccc(-c2cc3ccccc3c(=O)o2)cc1,-1%,6%,nt,-4%,?,1,1.5µM*,-3%,2.3µM*
COc1ccccc1N=c1oc2cc(O)ccc2cc1C(=O)NCC1CCCO1 (stereo unspecified),nt,2%,-66%,-16%,?,-1,-16%,0%,13µM*
COc1ccc(-n2c(-c3ccccc3)c[n+]3c2CCC3)cc1,-12%,0%,?,3%,9.2µM*,-4,1%,-12%,6.5µM*
CC1(C)O[C@H]2[C@@H](O1)[C@@H](C(=O)Nc1ccc(F)c(F)c1)O[C@@H]1OC(C)(C)O[C@@H]12,8%,0%,-5%,3%,8%,nt,nt,nt,nt
O=C1N(c2ccccc2)C[C@@H]2C[C@@H](c3cc4ccccc4o3)N3CCC[C@@]123,?,0%,-5%,nt,1.2µM*,-1,-3%,-28%,2.6µM*
O=C(CSc1nc2ccccc2nc1Cc1ccccc1)N1CCCc2ccccc21,-2%,3%,0%,-5%,nt,nt,nt,nt,nt
CCOC(=O)CC(NC(=O)CCc1c(C)nc2c(-c3ccccc3)c(C)nn2c1C)c1ccc(C)cc1 (stereo unspecified),?,0%,29%,0%,?,nt,nt,nt,nt
Cn1cccc/c1=N\c1cccc[n+]1C,-22%,3%,8%,-14%,2.9µM*,0,-1%,-13%,5.8µM*
Oc1ccccc1-c1cc(-c2ccco2)[nH]n1,-18%,?,-40%,-8%,?,-3,nt,nt,nt
Cc1cc2ccccc2c[n+]1CC(=O)c1ccc(F)cc1,nt,nt,nt,4%,nt,nt,nt,nt,nt
O=C1c2ccccc2NC(c2ccc3c(c2)OCO3)N1Cc1ccco1 (stereo unspecified),2%,nt,nt,4%,-8%,nt,nt,nt,nt
COc1cccc(-c2noc(CCCC(=O)NCc3ccco3)n2)c1,4%,?,-16%,-1%,25%,nt,nt,nt,nt
COc1ccc(-n2ncc(C(=O)NCc3ccccc3)c2C2CCN(C(=O)OC(C)(C)C)CC2)cc1,-2%,0%,4%,-2%,-11%,nt,nt,nt,nt
Cc1ccc(C(=O)Nc2sc3c(c2C(=O)O)CCC(C)C3)o1 (stereo unspecified),-22%,5%,nt,-12%,5.8µM*,4,2.4µM*,-27%,5.2µM*
O=C(Nc1nonc1NC(=O)c1cccs1)c1cccs1,?,7%,26%,nt,1.6µM*,3,-15%,-12%,6.5µM*
Oc1c(C(Nc2nccs2)c2ccc(C(F)(F)F)cc2)ccc2cccnc12 (stereo unspecified),-10%,0%,16%,nt,4.6µM*,3,-11%,-23%,5.8µM*
Cc1nc2ccc(NS(=O)(=O)c3ccc4c(c3)OCCO4)cc2s1,-25%,3%,19%,1%,2.9µM*,0,-2%,-1%,6.5µM*
Cn1cc(P(=O)(c2ccccc2)c2ccccc2)c2ccccc21,9%,nt,nt,nt,3%,nt,nt,nt,nt
NCCC(=O)Nc1cccc(-c2nn3c(=O)cc(N4CCNCC4)nc3s2)c1,3%,nt,nt,nt,-6%,nt,nt,nt,nt
COc1ccc(-n2c(-c3ccc(Br)cc3)c[n+]3c2CCC3)cc1,-13%,-1%,29%,nt,4.6µM*,0,1%,-1%,-36%
COc1ccc(-c2cc(C)no2)cc1S(=O)(=O)N1CCOc2ccccc21,-4%,1%,1%,-1%,?,-1,nt,nt,nt
CN(Cc1ccc(OC(F)F)cc1)C(=O)c1cccc(S(=O)(=O)N2CCN(Cc3ccccc3)CC2)c1,-17%,0%,nt,nt,6.5µM*,-5,-1%,-23%,6.5µM*
COC(=O)c1ccc2c(=O)n(CCCCCC(=O)NCc3ccc(Cl)cc3)c(=O)[nH]c2c1,7%,5%,3%,-6%,nt,nt,nt,nt,nt
Cc1cc(/C=C(\C#N)C(=O)Nc2ccc(Cl)cc2)c(C)n1-c1ccc(N2CCOCC2)c([N+](=O)[O-])c1,-23%,-1%,1%,-2%,5.2µM*,-5,2%,-10%,4.6µM*
Cc1ccc(NS(=O)(=O)c2ccc3c(c2)C(Cl)(Cl)C(=O)N3)cc1C,1%,nt,nt,nt,8%,nt,nt,nt,nt
O=C(Nc1ccc(-c2csc(Nc3ccccc3)n2)cc1)c1cccc(C(F)(F)F)c1,-6%,9%,28%,?,9.2µM*,-1,-15%,-25%,15µM*
Cc1nn(-c2ccc(NC(=O)c3ccncc3)cc2)c(C)c1Cl,-7%,0%,20%,nt,3.7µM*,-4,-11%,-5%,7.3µM*
